Screening data: PubChem BioAssay, National Center for Advancing Translational Sciences (NCATS)
Most compounds without a hit are left out; they make up all but 7.8% or so of the library.
Vaccinia mCherry – qHTS for Stage-Specific Inhibitors of Vaccinia Orthopoxvirus: mCherry Reporter Primary qHTS | Potency, µM (titrated, usually from 36.5 µM), without a hit: top-dose activity change, negative = inhibition, actives largely listed as inhibitors | 0.63% of 310,000 active | Vaccinia virus mCherry reporter infection, fluorescence; calls by dose curve; tested in A549 cells; also: potency is read from the fitted curve at half-maximal effect; nearly all actives have a fitted effect of over 35% in size
Vaccinia Venus – qHTS for Stage-Specific Inhibitors of Vaccinia Orthopoxvirus: Venus Reporter Primary qHTS. Vaccinia virus Venus reporter expression, fluorescence. Potency, µM (series often up to 36.5 µM), inactives show at the highest dose activity change, negative = inhibition, most hits filed as inhibitors. 0.46% of 330,000 active. AID 720580, 2013; calls by dose curve; tested in A549 cells; also: potency is read from the fitted curve at half-maximal effect; nearly all actives have a fitted effect of over 30% in size
HCV inhibitor – qHTS Assay for Inhibitors of Hepatitis C Virus (HCV). 3.4% of 340,000 active. Potency, µM (highest dose often 41.8 µM), inactives show top-dose activity change, negative = inhibition, hits mostly inhibitors. AID 651820, 2012. Huh7.5.1 HCVcc-Cre infection, luciferase reporter, 44 h; active = well fitted inhibition curve with a large enough effect; inconclusive = small, poorly fitted or top-dose-only effect, or another doubt; inactive = no such curve, though single readings can be large or run the other way; also: potency is read from the fitted curve at half-maximal effect
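Infectious HCVcc-Cre (~0.5 moi) was added to cells just after compound, with cells seeded 4 h earlier at 1,000 per well. Luciferase activity after 44 h culture reported infection; substrate was incubated 15 min at room temperature before reading.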
LASV entry inh – qHTS for Inhibitors of binding or entry into cells for Lassa Virus; 1.2% of 300,000 active; Potency, µM (highest dose often 37.9 µM), without a hit: top-dose activity change, negative = inhibition, most hits filed as inhibitors; Lassa virus pseudotype entry inhibition, cell reporter; AID 540256, 2011; calls by dose curve; tested in HEK293 cells; also: potency is read from the fitted curve at half-maximal effect; nearly all actives have a fitted effect of over 50% in size
Marburg entry inh – qHTS for inhibitors of binding or entry into cells for Marburg Virus | 1.8% of 300,000 active | Potency, µM (top dose mostly 37.8 µM), for inactives: top-dose activity change, negative = inhibition, hits mostly inhibitors | Marburg virus pseudotyped entry inhibition, cell reporter | AID 540276, 2011; calls by dose curve; tested in HEK293 cells; also: potency is read from the fitted curve at half-maximal effect
HCMV inh – qHTS Assay for inhibitors of the human cytomegalovirus (HCMV). HFF cells, HCMV-luciferase reporter, 72 h; stronger effect = lower value. activity change, negative = inhibition, % at 57.5 µM. 4.5% of 410,000 active. AID 1259415, 2018; in the data active = activity change below about -60%; inconclusive = no clear call, values can overlap the other calls; inactive = above about -39%
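Two-dose cell screen: HFF monolayers treated with compounds and infected with luciferase-expressing HCMV at 1 PFU/cell, 72 h at 37C, then lysed for luciferase measurement.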
Active calls of the source: *; i = inactive; ? = inconclusive; . = not tested or not shown; [ ] = another dose, or the depositor's remark. % is scaled to controls: 0 for no effect and ±100 for the full control effect.

SMILES | Vaccinia mCherry | Vaccinia Venus | HCV inhibitor | LASV entry inh | Marburg entry inh | HCMV inh
Cc1c(C(=O)NCc2ccc(F)cc2)oc2ccc(S(=O)(=O)N3CCCCC3)cc12 | ? | ? | . | ? | . | -28
CC1CCCCC12NC(=O)N(CC(=O)NCc1ccc3c(c1)OCO3)C2=O (centres undefined) | -1% | 12% | 12% | 6% | 0%[46.1 µM] | -80*
Cn1c(=O)c2c(nc(CN3CCc4ccccc4C3)n2Cc2ccccc2)n(C)c1=O | -26% | -15% | 13µM* | -29% | ? | -19
COc1cccc(N2C(N)=NC(N)=NC2(C)C)c1 | . | ? | -13% | ? | -26% | -67*
COCCCN(Cc1ccco1)C(=O)c1cc2c(s1)-c1ccccc1OC2 | -14% | -22% | . | . | 16%[46.1 µM] | -35
CCCCCCCC#Cc1ccccc1C=NS(=O)c1ccc(C)cc1 (centres undefined) | . | . | . | . | 4%[14.2 µM] | .
O=C(Nc1cccc(NC(=O)c2ccco2)c1)c1ccccc1 | 7% | 8% | ? | -3%[46.1 µM] | 6%[46.1 µM] | -21
NC(=O)C1CCN(C(=O)c2ccc3c(c2)N(Cc2cccc(Cl)c2)C(=O)c2ccccc2S3(=O)=O)CC1 | -6% | -4% | . | ? | . | -25
CN(C)c1ccc(CNC(=O)C2CCN(Cc3cc4ccccc4n3Cc3ccccc3)CC2)cc1 | -16% | -22% | . | ? | . | 9
CCCC(=O)Nc1cc(-c2nnc3c4ccccc4c(C)nn23)ccc1C | -17% | -16% | . | -2%[46.1 µM] | 9%[46.1 µM] | 13
COc1cccc(Cn2cccc(NC(=O)Nc3cccc(C#N)c3)c2=O)c1 | -22% | -12% | ? | . | . | -62*
Cc1ccc(N(CC(=O)Nc2ccc(F)cc2F)S(=O)(=O)c2cccs2)cc1 | -6% | -6% | . | ? | 11%[46.1 µM] | -15
COc1ccc(O)c(CN2CCC3(CC2)c2ccccc2[C@@H](NC(=O)c2cccc(F)c2)[C@@H]3OC)c1 | -18% | -7% | . | . | . | .
CC1Sc2ccc(S(=O)(=O)N3CCC(C(=O)Nc4ccc(Cl)cc4)CC3)cc2NC1=O (centres undefined) | . | . | ? | . | . | -71*
CC(=O)N1c2ccc(S(=O)(=O)N3CCC(C(=O)Nc4cccc(Cl)c4)CC3)cc2CC1C (centres undefined) | . | . | ? | . | . | -88*
CN(C)Cc1csc(NC(=O)Nc2ccccc2Oc2ccccc2)n1 | 9% | -20% | . | . | . | -75*
CCOC(=O)c1cc(-c2ccccc2)sc1NC(=O)CN1C(=O)NC(CC)(c2ccc(F)cc2)C1=O (centres undefined) | . | . | 10µM* | 2% | ? | -9
O=S(=O)(c1ccc(Cl)cc1)c1nc(-c2cccs2)oc1N1CCCCC1 | -20% | 1% | . | 0%[46.1 µM] | ? | 9
O=C(CCCn1c(=O)[nH]c2ccccc2c1=O)N1CCN(c2ccccc2)CC1 | -11% | -4% | . | ? | . | 4
Cc1ccccc1C1(CC(=O)N2CCC[C@H]2C(N)=O)CC(=O)N(C2CCCC2)C1=O (some centres undefined) | -8% | -3% | . | . | . | .
Cc1cccnc1-c1cccc2c1OC(CNC(=O)/C=C/c1cccs1)C2 (centres undefined) | -6% | 4% | . | . | . | .
CCc1ccc(N2C(=O)NC(=O)/C(=C\C=C\c3ccco3)C2=O)cc1 | . | . | ? | . | . | -77*
c1ccc(-c2cn3c4c(sc3n2)CCCC4)cc1 | -6% | -16% | -8% | ? | 1.1µM* | ?
C=C1CCCC2OC(CC3=CC4/C(C)=C/CC(C)CC(/C=C(\C)C(O)C5CC(O)C(O)C(CCC(O)/C=C/C(C)=C/CCC6=NCCC(C3)C64C)O5)OC(=O)CC3OC(C(O)C1)C(O)C3O)CC(O)C2O (centres undefined) | . | . | . | . | . | -78*
COc1ccc(C(=O)Nc2ccc(OC)c(OC)c2)cc1 | . | . | -10% | 24% | ? | 44
CN(C)C(=O)CCc1ccc2c3c([nH]c2c1)[C@]1(C)[C@@H](C(=O)N2CCCCC2)C[C@H](CC(=O)NCC24CC5CC(CC(C5)C2)C4)C(=O)N1CC3 | -24% | -19% | -22% | . | 0% | -90*
CC(C)(C)C1CCc2nc(NC(=O)Cc3ccccc3)sc2C1 (centres undefined) | i | -19% | . | 11%[46.1 µM] | ? | 56
